15-hLO-2 inh = inhibitors of human 15-lipoxygenase 2 (ALOX15B) | purified 15hLO-2, xylenol orange hydroperoxide absorbance | Potency, µM (highest dose often 57.1 µM), for inactives: top-dose activity change, negative = inhibition, actives largely listed as inhibitors | hit rate 0.56% among 110,000 | AID 881; note: potency is the fitted concentration of half-maximal effect; nearly all actives have a fitted effect of over 60% in size
Target sequence (O15296 whole entry, looked up): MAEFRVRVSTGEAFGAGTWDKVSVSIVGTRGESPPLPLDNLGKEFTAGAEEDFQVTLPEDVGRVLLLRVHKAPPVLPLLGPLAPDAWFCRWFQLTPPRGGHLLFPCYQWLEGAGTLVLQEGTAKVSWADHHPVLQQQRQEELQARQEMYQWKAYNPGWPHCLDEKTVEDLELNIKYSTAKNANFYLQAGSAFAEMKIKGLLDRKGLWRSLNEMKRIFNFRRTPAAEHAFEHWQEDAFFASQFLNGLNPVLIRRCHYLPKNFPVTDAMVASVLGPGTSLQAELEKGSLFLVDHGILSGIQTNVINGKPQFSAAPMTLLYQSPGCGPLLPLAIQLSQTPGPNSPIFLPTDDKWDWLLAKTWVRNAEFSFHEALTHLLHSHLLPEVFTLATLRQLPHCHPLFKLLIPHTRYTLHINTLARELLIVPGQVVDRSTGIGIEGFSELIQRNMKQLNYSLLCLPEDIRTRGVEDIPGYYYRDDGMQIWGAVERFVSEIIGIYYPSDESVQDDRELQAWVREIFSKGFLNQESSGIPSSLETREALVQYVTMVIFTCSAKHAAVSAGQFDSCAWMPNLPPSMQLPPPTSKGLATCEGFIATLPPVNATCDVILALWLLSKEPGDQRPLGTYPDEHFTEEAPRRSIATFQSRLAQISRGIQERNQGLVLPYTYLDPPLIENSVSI
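Read-out: hydroperoxide product oxidises ferrous iron, measured as xylenol orange complex via the 573-to-405 nm absorbance ratio after 30 min. Reaction: 50 nM enzyme, 15 min compound preincubation, 45 uM arachidonic acid, 90 min RT, Hepes pH 7.5 with Triton X-100.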
ALOX12 inhib = blocks human 12-lipoxygenase activity | hit rate 0.12% among 150,000 | purified 12-hLO, xylenol orange hydroperoxide absorbance | Potency, µM (doses to about 57.1 µM), for the others: at the highest dose activity change, negative = inhibition, actives largely listed as inhibitors; note: potency is the fitted concentration of half-maximal effect; nearly all actives have a fitted effect of over 55% in size
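Lipoxygenase turnover measured by absorbance at 573 and 405 nm after Fe-XO development. Human 12hLO 150 nM, arachidonate 40 uM, pH 7.0 Hepes buffer with detergent; 15 min compound preincubation, 30 min reaction.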
PNC inhibitor = blocks assembly of the perinucleolar compartment; PC3M PTB-GFP, PNC prevalence imaging, 16 h; stronger effect = lower value; activity change (PNC), negative = inhibition, % at 10 µM; hit rate 3.1% among 140,000;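 active = readout at or below -70, meaning at least 70% loss of cells showing the perinucleolar compartment, a nuclear body marking cancer cells; inconclusive = readout between -30 and a set limit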;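 note: plate controls were DMSO wells for no effect and camptothecin positive control wells for full effect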
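PC3M cells stably expressing PTB-GFP, 750–1000 cells/well, treated 16 h at 37 °C with compound (23 nl of library stock), in duplicate. After paraformaldehyde fixation and Hoechst stain, imaged at 20x; PNC prevalence scored by image analysis.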
Numbers without * were called inactive; ? = inconclusive; . = no result shown; [ ] = remark or other dose. A selection: hits, their analogues and other compounds. The true share with any hit is near 3.2%. Unless noted, calls come from the whole dose curve; as a rule, active = well fitted curve in the direction sought with a large enough effect; inconclusive = small, poorly fitted or top-dose-only effect, or another doubt; inactive = no such curve, though single readings can be large; an effect the other way counts as inactive or inconclusive. Unless noted, % is set by controls: 0 for no effect and ±100 for the full control effect.

SMILES | 15-hLO-2 inh | ALOX12 inhib | PNC inhibitor
CCSc1nnc(NC(=O)c2c(-c3ccccc3Cl)noc2C)s1 | -15.0% | 4.6% | -15.5
Cc1ccc(NC(=O)COc2ccc(/C=N/NC(=O)CSCc3ccccc3)cc2)cc1 | 3.4%[11.4 µM] | -4.2% | 16.3
CSc1ncnc2c1ncn2[C@@H]1O[C@@H](CO)[C@H](O)O[C@@H]1O | 9.3%[11.4 µM] | -5.0%[11.4 µM] | .
O=C(Nc1cccc2nsnc12)c1cccnc1 | . | 0.4% | 27.6
CC1CCCCN1C(=O)CSc1nnc(-c2ccc(Cl)s2)o1 (stereo unspecified) | -0.8% | -8.5% | ?
COc1ccc(C(=O)N2CCC3(CCN(C(=O)Nc4cccc(F)c4)CC3)CC2)cc1 | 3.9% | 0.0% | .
CC1CCN(C(=O)CSc2nnc(Cc3cccn3C)n2CCc2ccccc2)CC1 | . | -2.0% | -95.0*
O=C(Cc1ccccc1)Nc1ccccc1CO | 3.6% | -1.0% | 8.1
COc1ccccc1CNC(=O)COC(=O)c1cc(-c2ccco2)nc2ccccc12 | ? | -6.5% | 20.2
Oc1ccccc1C1Nc2cccc3cccc(c23)N1 | 2µM* | ? | 59.5
CC/C=C\C/C=C\C/C=C\CCCCCCCCCCCC(=O)O | . | -4.5% | .
CCCCSc1nc2[nH]ncc2c(=O)[nH]1 | . | -2.4% | ?
S=c1nc(-c2ccccc2Cl)n(Cc2cccnc2)c2c1CCCC2 | . | 4.2% | -88.3*
OC(C#CCN1CCCC1)c1ccccc1 (stereo unspecified) | 10.2% | -9.5% | -86.5*
O=C(Nn1c(C2CCCCC2)nc2ccccc2c1=O)c1ccc([N+](=O)[O-])cc1Cl | . | 1.8% | ?
CC1(C)CC(NC(=O)c2ccccc2Cl)CC(C)(C)N1 | 7.3% | -4.7% | 20.5
CC(=O)O[C@@H]1CC[C@]2(C)C(=C[C@@H]([C@@H]3C=C4C[C@@H](OC(C)=O)CC[C@]4(C)C4=C3[C@H]3C[C@@H]5O[C@@]6(CC[C@H](C)CO6)[C@@H](C)[C@@H]5[C@@]3(C)CC4)C3=C2CC[C@@]2(C)[C@H]4[C@@H](C)[C@]5(CC[C@H](C)CO5)O[C@@H]4C[C@H]32)C1 | -1.6%[11.4 µM] | 3.4%[11.4 µM] | .
Cc1ccc(/C=C/C(=O)O)cc1S(=O)(=O)NCCCO | 7.7% | 0.2% | 3.0
O=C(c1ccco1)N1CCC2(CCCN(c3cccc(-c4ccccc4)c3)C2)CC1 | 0.4% | -4.2% | .
COc1cc(OC)c(N2CC34C=CC(O3)C(C(=O)O)C4C2=O)cc1Cl (stereo unspecified) | -2.8% | 4.0% | -91.7*
CCC1CCCCN1Cc1nc2c(c(=O)n(C)c(=O)n2C)n1CC(C)C (stereo unspecified) | 3.7% | -0.8% | -95.0*
CN(C)c1ccc(-c2cncnc2NCc2ccccc2)cc1 | 64.5% | 1.1% | .
O=C(CSCc1cnn(-c2ccccc2)c1-n1cccc1)NCc1ccc2c(c1)OCO2 | . | -11.8% | -100.0*
Cc1ccc(OCCn2cc(C(=S)N3CCCC3)c3ccccc32)cc1C | ? | ? | -106.1*
Cc1ccc(S(=O)(=O)N2CCOCC2)cc1C(=O)Nc1c(C)n(C)n(-c2ccccc2)c1=O | 0.8% | -2.8% | -100.0*
SMILES | 15-hLO-2 inh | ALOX12 inhib | PNC inhibitor
O=C(COC(=O)c1cc(-c2ccco2)nc2ccccc12)NCc1ccc2c(c1)OCO2 | . | -7.2% | -100.0*
COC(=O)C1=C(C)Nc2c(c(=O)n(C)c(=O)n2C)C1c1ccncc1 (stereo unspecified) | . | -6.6% | ?
Cc1cc(C)cc(OCc2ccc(C(=O)O)o2)c1 | 0.4% | 1.8% | ?
O=C(NC1CCCCC1)C(c1ccccc1)N(C(=O)Cc1ccsc1)c1ccccc1 (stereo unspecified) | -17.2%[11.4 µM] | 3.6% | ?
CC1=Nc2ccccc2/C1=C\c1nc(-c2ccc(F)cc2)oc1O | -4.5% | -21.9% | 57.1
COc1ccccc1CN1CC[C@@]2(CCCN(C(=O)c3ccco3)C2)C1 | 10.2% | 5.6% | .
CCn1c(N2CCN(C(=S)NCCc3ccccc3)CC2)nc2ccccc21 | 16.3% | -0.4% | -11.7
O=C(COC(=O)c1ccc(Cl)c(S(=O)(=O)N2CCc3ccccc3C2)c1)Nc1ncc(Cl)cc1Cl | . | -6.8% | 8.0
Cc1ccc2oc(=O)c3cnn(CC(=O)N4CCCc5ccccc54)c3c2c1 | -2.1% | -1.7% | ?
COc1ccc(NC(=O)Cc2coc3ccc4ccccc4c23)cc1S(=O)(=O)N1CCOCC1 | . | -4.4% | 59.6
N#CCCn1cc(/C=N/NC(=O)c2ccncc2)c(-c2ccccc2)n1 | 5.9% | -2.0% | -83.5*
C/C(=N\NC(=O)c1ccn(C)n1)c1cccc(NC(=O)c2ccncc2)c1 | . | -1.1% | 32.4
CCCCCC1CC(CC(=O)NC(=S)Nc2ccc([N+](=O)[O-])cc2)C(=O)O1 (stereo unspecified) | . | -3.6% | ?
Cc1noc(C)c1S(=O)(=O)N1CCc2nc(COc3ccccc3)c3c(c2C1)CO[C@@H](C)C3 | . | 2.3%[11.4 µM] | .
CC(C)CCn1c(SCC(N)=O)nc2c1c(=O)n(C)c(=O)n2C | 3.5% | -1.1% | -7.1
COC(=O)c1ccc(-c2nc(O)c3cnccn23)cc1 | -16.9% | 0.5% | -2.6
CN(C)c1ccc(C=Nc2ccc(N(C)C)cc2)cc1 | . | -14.6% | 40.6
COC(=O)c1ccccc1OCCCN(C)C | . | -4.3% | ?
COCC(=O)NC1CCN(S(=O)(=O)c2ccc(C(=O)O)cc2)CC1 | 0.2% | -6.7% | -121.8*
CCCC(=O)Nc1cc(C(=O)O)ccc1S(=O)(=O)c1ccc(C)cc1 | . | -0.3% | -113.4*
COCCOC(=O)C1=C(C)OC(N)=C(C#N)C1c1ccco1 (stereo unspecified) | . | 15.0% | -100.0*
N#CC1=C2SCN(c3ccccc3)CN2C(=O)CC1c1c(Cl)cccc1Cl (stereo unspecified) | 7.94µM* | 28.2µM* | 34.2
Cc1ccc2nc(-c3ccccc3O)c(Nc3ccc4c(c3)OCCO4)n2c1 | . | 0.0% | -113.4*
COC(=O)CCCC[C@@H]1SC[C@@H](NC(=O)OC)[C@@H]1NC(=O)OC | . | -2.0% | 0.5
CCN(CC)C(=O)c1n[nH]c(=O)c2ccccc12 | 2.2% | -7.4% | -24.7
SMILES | 15-hLO-2 inh | ALOX12 inhib | PNC inhibitor
C[C@H](NS(=O)(=O)c1ccccc1F)C(=O)OCC(=O)N1CCc2ccccc21 | -3.5% | -1.5% | -93.4*
Cn1cccc1C(=O)N1CCC[C@@]2(CCN(c3ncccn3)C2)C1 | -4.1% | 1.1% | .
O=S(=O)(c1ccc(Cl)cc1)N1CCCC1c1nc2ccccc2s1 (stereo unspecified) | -4.2% | -12.5% | 6.0
COC(=O)N1C2CC3(C)CC(=O)CC1(C)C3c1ccccc12 (stereo unspecified) | . | -0.2%[11.4 µM] | .
COC(=O)c1ccccc1S(=O)(=O)N(Cc1cc2ccc(OC)cc2[nH]c1=O)CC1CCCO1 (stereo unspecified) | 1.8% | -10.2% | -97.9*
O=C1C2CCCN2C(c2ccccc2)N1c1ccc(F)cc1 (stereo unspecified) | 0.6% | 6.9% | 44.0
CCOC(=O)c1ccccc1NC(=O)c1n[nH]c(=O)c2ccccc12 | . | -0.7% | ?
COC(=O)c1ccccc1NC(=O)C(=O)NCC1CCCO1 (stereo unspecified) | . | 1.1% | -0.9
Cc1cccc(OCC2=NS(=O)(=O)c3ccccc3N2)c1 | -9.9% | -3.7% | ?
CC(=O)c1cc(Cc2csc(C(C)=O)c2)cs1 | 4.2% | -3.9% | -100.0*
c1nc(N2CCNCC2)c2cc(-c3ccc4c(c3)OCO4)ccc2n1 | 28.4% | -7.3% | .
CCC/C=C(\CCC)C(NS(=O)(=O)c1ccc(C(F)(F)F)cc1)c1ccc(-c2ccccc2)cc1 (stereo unspecified) | 8.9% | 3.4% | .
O=Nc1ccc(NOC(=O)c2ccc(Br)cc2)cc1 | -6.6% | 6.3% | 52.8
CCc1ccc(NC(=O)CN(c2cccc(C)c2)S(C)(=O)=O)cc1 | 2.8% | -1.2% | -24.6
COc1ccc(CN(C(=O)c2cnccn2)C(C(=O)Nc2ccc(F)cc2)c2ccccc2)cc1 (stereo unspecified) | . | 1.5% | -95.0*
O=C(Oc1ccccc1)n1c(=O)oc2ccc(Cl)cc21 | . | 4.4% | .

Source: PubChem
